In PubChem BioAssay AID1159580 (chemical genetic matrix, 2015):
Among all 5,500 compounds or so, about 2,000 (36%) were called active. Roughly 18% stayed inconclusive and do not appear here. Rule as the data show it: active = normalized growth mostly below about 0.91 (no sharp cut-off); inconclusive = no clear call, values can overlap the other calls; inactive = mostly above about 0.92. The list shows a part of the results.

Test: chemical genetic growth profiling, strain panel (AID 1159580);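 also: tested at 20 µM; growth read once vehicle control cultures reached saturation at 30 °C; 1 = growth at the plate median or of vehicle wells; lower values mean less growth of the strain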
Conditions: growth OD
[1] = S. cerevisiae deletion strains, locus YAL040C, strain CLN3, stronger effect = lower value
[2] = S. cerevisiae deletion strains, locus YDR150W, strain NUM1, stronger effect = lower value
[3] = S. cerevisiae deletion strains, locus YDR363W, strain ESC2, stronger effect = lower value
[4] = S. cerevisiae deletion strains, locus YER002W, strain NOP16, stronger effect = lower value
[5] = S. cerevisiae deletion strains, locus YGR078C, strain PAC10, stronger effect = lower value
[6] = S. cerevisiae deletion strains, locus YJR075W, strain HOC1, stronger effect = lower value
[7] = S. cerevisiae deletion strains, locus YMR307W, strain GAS1, stronger effect = lower value
[8] = S. cerevisiae deletion strains, locus YNL128W, strain TEP1, stronger effect = lower value
[9] = S. cerevisiae deletion strains, locus YNL153C, strain GIM3, stronger effect = lower value
[10] = S. cerevisiae deletion strains, locus YNL175C, strain NOP13, stronger effect = lower value
[11] = S. cerevisiae deletion strains, locus YNL197C, strain WHI3, stronger effect = lower value
[12] = S. cerevisiae deletion strains, locus YNL224C, strain SQS1, stronger effect = lower value
[13] = S. cerevisiae deletion strains, locus YNL322C, strain KRE1, stronger effect = lower value
[14] = S. cerevisiae deletion strains, locus YOR083W, strain WHI5 (second series), stronger effect = lower value
[15] = S. cerevisiae deletion strains, locus YMR263W, strain SAP30, stronger effect = lower value
[16] = S. cerevisiae deletion strains, locus YPL241C, strain CIN2, stronger effect = lower value
[17] = S. cerevisiae deletion strains, locus YDL101C, strain DUN1, stronger effect = lower value
[18] = S. cerevisiae deletion strains, locus YHR030C, strain SLT2, stronger effect = lower value

Measured: normalized growth

CC(=O)/C(C)=N\O
inactive: [1] 0.972 | [2] 0.972 | [3] 1.07 | [4] 0.994 | [5] 1 | [6] 0.987 | [7] 1.07 | [8] 0.983 | [9] 0.979 | [10] 0.978 | [11] 1 | [12] 1.01 | [13] 1 | [14] 0.986

[N-]=[N+]=Nc1ccc(C(=O)CSC[C@H](NC(=O)CC[C@H](N)C(=O)O)C(=O)NCC(=O)O)cc1
inactive: [1] 1.02 | [3] 0.999 | [4] 0.989 | S. cerevisiae deletion strains, locus YGR229C, strain SMI1, stronger effect = lower value 1 | [15] 0.997 | [9] 0.99 | [10] 1.01 | [11] 1.01 | [12] 1.01 | [13] 1.01 | [14] 1.01 | [16] 0.996

CSc1ccc(C(=O)O)s1
active: [5] 0.926 | S. cerevisiae deletion strains, locus YHR087W, strain rtc3, stronger effect = lower value 0.862 | [6] 0.874
inactive: S. cerevisiae deletion strains, locus YAL013W, strain DEP1, stronger effect = lower value 0.969 | S. cerevisiae deletion strains, locus YBR229C, strain ROT2, stronger effect = lower value 0.931 | S. cerevisiae deletion strains, locus YCL061C, strain MRC1, stronger effect = lower value 0.938 | [17] 0.939 | [2] 0.945 | S. cerevisiae deletion strains, locus YEL061C, strain CIN8, stronger effect = lower value 1.03 | [18] 1.16 | S. cerevisiae deletion strains, locus YJR043C, strain POL32, stronger effect = lower value 0.961 | S. cerevisiae deletion strains, locus YKL190W, strain CNB1, stronger effect = lower value 1.01 | S. cerevisiae deletion strains, locus YLR039C, strain RIC1, stronger effect = lower value 1.04 | S. cerevisiae deletion strains, locus YLR058C, strain SHM2 (second series), stronger effect = lower value 0.945 | S. cerevisiae deletion strains, locus YLR085C, strain ARP6, stronger effect = lower value 1.1 | S. cerevisiae deletion strains, locus YLR262C, strain YPT6, stronger effect = lower value 1.01 | S. cerevisiae deletion strains, locus YML094W, strain GIM5, stronger effect = lower value 1.04 | S. cerevisiae deletion strains, locus YMR219W, strain ESC1, stronger effect = lower value 0.957 | [15] 0.955 | [7] 1.05 | [8] 1.01 | [9] 0.932 | S. cerevisiae deletion strains, locus YNL298W, strain CLA4 (second series), stronger effect = lower value 1.07 | [13] 0.944 | S. cerevisiae deletion strains, locus YNR030W, strain Alg12, stronger effect = lower value 1.03 | S. cerevisiae deletion strains, locus YPL055C, strain LGE1, stronger effect = lower value 0.883 | [16] 0.906 | S. cerevisiae deletion strains, locus YPR135W, strain CTF4, stronger effect = lower value 1.11 | S. cerevisiae strains, strain wild type, stronger effect = lower value 1.01

N#Cc1c(Br)cnn1Cc1cc(C(F)(F)F)cc(C(F)(F)F)c1
inactive: S. cerevisiae deletion strains, locus YAR019C, strain CDC15, stronger effect = lower value 0.997 | S. cerevisiae deletion strains, locus YBL105C, strain PKC1, stronger effect = lower value 1 | S. cerevisiae deletion strains, locus YBR135W, strain CKS1, stronger effect = lower value 1.01 | S. cerevisiae deletion strains, locus YBR136W, strain MEC1, stronger effect = lower value 0.995 | S. cerevisiae deletion strains, locus YBR160W, strain CDC28, stronger effect = lower value 0.999 | S. cerevisiae deletion strains, locus YDL017W, strain CDC7, stronger effect = lower value 0.995 | S. cerevisiae deletion strains, locus YDL028C, strain MPS1, stronger effect = lower value 1 | [17] 0.988 | S. cerevisiae deletion strains, locus YDL108W, strain KIN28, stronger effect = lower value 0.997 | S. cerevisiae deletion strains, locus YDL132W, strain cdc53, stronger effect = lower value 0.999 | S. cerevisiae deletion strains, locus YDL214C, strain PRR2, stronger effect = lower value 0.863 | S. cerevisiae deletion strains, locus YDR052C, strain DBF4, stronger effect = lower value 0.993 | S. cerevisiae deletion strains, locus YDR054C, strain cdc34, stronger effect = lower value 0.989 | S. cerevisiae deletion strains, locus YDR226W, strain ADK1, stronger effect = lower value 1 | S. cerevisiae deletion strains, locus YDR477W, strain SNF1, stronger effect = lower value 0.939 | S. cerevisiae deletion strains, locus YER123W, strain YCK3, stronger effect = lower value 0.842 | S. cerevisiae deletion strains, locus YER133W, strain GLC7, stronger effect = lower value 0.919 | S. cerevisiae deletion strains, locus YFL009W, strain cdc4, stronger effect = lower value 0.993 | S. cerevisiae deletion strains, locus YFL029C, strain CAK1, stronger effect = lower value 0.998 | S. cerevisiae deletion strains, locus YFR003C, strain YPI1, stronger effect = lower value 1 | S. cerevisiae deletion strains, locus YFR019W, strain FAB1, stronger effect = lower value 0.936 | S. cerevisiae deletion strains, locus YFR028C, strain CDC14, stronger effect = lower value 1 | S. cerevisiae deletion strains, locus YGR040W, strain KSS1, stronger effect = lower value 0.925 | S. cerevisiae deletion strains, locus YGR052W, strain FMP48, stronger effect = lower value 0.946 | S. cerevisiae deletion strains, locus YGR092W, strain DBF2, stronger effect = lower value 0.919 | [18] 0.933 | S. cerevisiae deletion strains, locus YHR079C, strain IRE1, stronger effect = lower value 0.93 | S. cerevisiae deletion strains, locus YHR082C, strain KSP1, stronger effect = lower value 0.907 | S. cerevisiae deletion strains, locus YHR205W, strain SCH9, stronger effect = lower value 0.817 | S. cerevisiae deletion strains, locus YIL147C, strain SLN1, stronger effect = lower value 0.99 | S. cerevisiae deletion strains, locus YJL095W, strain BCK1, stronger effect = lower value 0.941 | S. cerevisiae deletion strains, locus YJL128C, strain PBS2, stronger effect = lower value 0.887 | S. cerevisiae deletion strains, locus YJL157C, strain FAR1, stronger effect = lower value 0.909 | S. cerevisiae deletion strains, locus YJR016C, strain ILV3, stronger effect = lower value 0.989 | S. cerevisiae deletion strains, locus YJR066W, strain TOR1 (second series), stronger effect = lower value 0.919 | S. cerevisiae deletion strains, locus YJR066W, strain TOR1, stronger effect = lower value 0.952 | S. cerevisiae deletion strains, locus YKL048C, strain ELM1, stronger effect = lower value 0.957 | S. cerevisiae deletion strains, locus YKL067W, strain YNK1, stronger effect = lower value 0.895 | S. cerevisiae deletion strains, locus YKL101W, strain HSL1, stronger effect = lower value 0.878 | S. cerevisiae deletion strains, locus YKL193C, strain SDS22, stronger effect = lower value 0.996 | S. cerevisiae deletion strains, locus YKL203C, strain TOR2, stronger effect = lower value 1 | S. cerevisiae deletion strains, locus YLR133W, strain CKI1, stronger effect = lower value 0.926 | S. cerevisiae deletion strains, locus YLR403W, strain SFP1, stronger effect = lower value 0.933 | S. cerevisiae deletion strains, locus YML070W, strain DAK1, stronger effect = lower value 0.884 | S. cerevisiae deletion strains, locus YMR001C, strain CDC5, stronger effect = lower value 0.997 | S. cerevisiae deletion strains, locus YMR205C, strain PFK2 (second series), stronger effect = lower value 0.907 | S. cerevisiae deletion strains, locus YMR277W, strain FCP1, stronger effect = lower value 1 | S. cerevisiae deletion strains, locus YNL006W, strain LST8, stronger effect = lower value 0.997 | S. cerevisiae deletion strains, locus YNL020C, strain ARK1, stronger effect = lower value 0.888 | S. cerevisiae deletion strains, locus YNL161W, strain CBK1, stronger effect = lower value 0.994 | S. cerevisiae deletion strains, locus YNL183C, strain NPR1, stronger effect = lower value 0.931 | S. cerevisiae deletion strains, locus YNL207W, strain RIO2, stronger effect = lower value 0.99 | S. cerevisiae deletion strains, locus YNL222W, strain SSU72, stronger effect = lower value 0.996 | S. cerevisiae deletion strains, locus YNL307C, strain MCK1 (second series), stronger effect = lower value 0.903 | S. cerevisiae deletion strains, locus YOL078W, strain AVO1, stronger effect = lower value 0.999 | S. cerevisiae deletion strains, locus YOL136C, strain PFK27, stronger effect = lower value 0.859 | S. cerevisiae deletion strains, locus YOR061W, strain CKA2, stronger effect = lower value 0.867 | S. cerevisiae deletion strains, locus YOR119C, strain RIO1, stronger effect = lower value 0.974 | S. cerevisiae deletion strains, locus YOR231W, strain MKK1, stronger effect = lower value 0.903 | S. cerevisiae deletion strains, locus YOR329C, strain SCD5, stronger effect = lower value 0.991 | S. cerevisiae deletion strains, locus YPL031C, strain PHO85, stronger effect = lower value 0.922 | S. cerevisiae deletion strains, locus YPL153C, strain RAD53, stronger effect = lower value 0.928 | S. cerevisiae deletion strains, locus YPL204W, strain HRR25, stronger effect = lower value 0.943 | S. cerevisiae deletion strains, locus YPL209C, strain IPL1, stronger effect = lower value 1 | S. cerevisiae deletion strains, locus YPL256C, strain CLN2, stronger effect = lower value 0.876 | S. cerevisiae deletion strains, locus YPR025C, strain CCL1, stronger effect = lower value 0.999 | S. cerevisiae deletion strains, locus YPR106W, strain ISR1, stronger effect = lower value 0.983 | S. cerevisiae deletion strains, locus YPR111W, strain DBF20, stronger effect = lower value 0.959 | S. cerevisiae deletion strains, strain NNK1, stronger effect = lower value 0.956 | S. cerevisiae deletion strains, strain TSCII, stronger effect = lower value 0.998
active: S. cerevisiae deletion strains, locus YLR113W, strain HOG1, stronger effect = lower value 0.761
